# The campaign covered roughly 220,000 compounds. About 910 (0.41%) were called active.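 Rule for the calls: active = primary inhibition above the hit cutoff, then over 50% inhibition at one or more dose response concentrations (cut at about 23% in these data, passing the limit was not always enough); inconclusive = conflicting primary data, or primary hits not chosen for dose response; inactive = low primary inhibition, or under 50% at every dose.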 This excerpt belongs to a sample that is enriched for actives. Measured potencies and affinities stand elsewhere.
# Biological target: Aminopeptidase N (Plasmodium falciparum (isolate 3D7)) (UniProt O96935)
# Test: malaria alanyl aminopeptidase activity blockers – biochemical, fluorogenic H-Leu-NHMec substrate, 1536-well (AID 1445);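 note: plate controls were DMSO full reaction for no effect and no enzyme background for full effect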
# Details: recombinant M1AAP, H-Leu-NHMec fluorogenic kinetic assay; at 30 µM, stronger effect = higher value unless noted
# Aminopeptidase N (Plasmodium falciparum (isolate 3D7)), sequence (O96935 whole entry, looked up): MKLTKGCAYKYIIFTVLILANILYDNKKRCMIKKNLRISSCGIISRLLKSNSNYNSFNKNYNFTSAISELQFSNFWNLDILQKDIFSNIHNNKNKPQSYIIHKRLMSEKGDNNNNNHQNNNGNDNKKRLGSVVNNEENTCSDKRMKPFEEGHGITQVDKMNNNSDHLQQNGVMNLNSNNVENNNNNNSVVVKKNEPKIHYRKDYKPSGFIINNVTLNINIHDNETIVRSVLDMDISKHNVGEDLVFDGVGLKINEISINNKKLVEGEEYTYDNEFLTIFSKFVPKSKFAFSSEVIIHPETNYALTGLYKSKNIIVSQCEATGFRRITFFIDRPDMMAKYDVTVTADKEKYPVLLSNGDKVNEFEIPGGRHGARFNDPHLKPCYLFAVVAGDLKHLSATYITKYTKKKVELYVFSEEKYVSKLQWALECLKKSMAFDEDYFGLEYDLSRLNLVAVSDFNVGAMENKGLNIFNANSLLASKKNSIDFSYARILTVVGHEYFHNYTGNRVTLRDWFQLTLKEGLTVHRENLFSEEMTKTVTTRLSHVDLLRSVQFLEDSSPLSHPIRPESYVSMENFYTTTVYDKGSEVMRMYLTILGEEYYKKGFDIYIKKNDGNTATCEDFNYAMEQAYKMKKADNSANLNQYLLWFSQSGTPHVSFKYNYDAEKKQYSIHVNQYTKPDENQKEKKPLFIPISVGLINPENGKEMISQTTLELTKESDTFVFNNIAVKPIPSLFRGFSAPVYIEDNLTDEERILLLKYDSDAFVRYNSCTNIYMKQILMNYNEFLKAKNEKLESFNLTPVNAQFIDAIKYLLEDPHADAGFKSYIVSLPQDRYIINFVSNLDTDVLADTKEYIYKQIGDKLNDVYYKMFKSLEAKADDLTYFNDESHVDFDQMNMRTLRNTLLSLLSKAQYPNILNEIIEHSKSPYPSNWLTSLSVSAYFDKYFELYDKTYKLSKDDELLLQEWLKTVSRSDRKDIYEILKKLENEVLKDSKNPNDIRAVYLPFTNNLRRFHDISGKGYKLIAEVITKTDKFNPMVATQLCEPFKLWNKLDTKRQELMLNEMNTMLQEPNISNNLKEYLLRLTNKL
row,Structure (SMILES),inhibition
1,Cc1cc2c(cc1C)NC(c1ccccn1)C1=C(CC(C)(C)CC1=O)N2 (stereo unspecified),23.3% (active)
2,CCOc1ccc(NC(=O)C/C(N)=N/O)cc1,-8.44% (inactive)
3,O=c1c(-c2nc3ccccc3s2)cccn1Cc1ccc(Cl)cc1,2.06% (inactive)
4,O=c1c2cc(NC(=S)NC3CC3)ccc2nc2n1CCCCC2,-0.67% (inactive)
5,CCOC(=O)c1c(C)oc2ccc(NS(=O)(=O)c3cccs3)cc12,17.3% (inactive)
6,O=C(NC1CCCC1)C(c1ccncc1)N(Cc1cccs1)C(=O)c1csnn1 (stereo unspecified),24.6% (active)
7,O=C1NC(=S)N/C1=C\c1cccc([N+](=O)[O-])c1,-1.35% (inactive)
8,Cc1cc(C)n2nc(C(=O)NCc3ccco3)cc2n1,8.12% (inactive)
9,O=C(O)c1cccc2c1C(=O)c1ccccc1C2=O,15.9% (inactive)
10,Cc1cc2ccccc2nc1SCC(=O)N1CCCC1,11.8% (inactive)
11,COC(=O)[C@H](CC(C)C)NC(=O)NCc1ccc(Cl)cc1,5.26% (inactive)
12,O=C1CNC(=O)/C1=C\N1CCN(C(c2ccccc2)c2ccccc2)CC1,10.1% (inactive)
13,O=C(Cc1ccc(S(=O)(=O)N2CCOCC2)s1)NCC1CCCCC1,3.48% (inactive)
14,COc1ccc(/C(C)=N\Nc2nc(-c3ccc(Cl)cc3)cc(C(F)(F)F)n2)cc1OC,-2.08% (inactive)
15,COc1cc(/C=C(/C#N)c2nc(-c3cc4ccccc4oc3=O)cs2)cc([N+](=O)[O-])c1O,11% (inactive)
16,O=C(CCCn1cnc([N+](=O)[O-])n1)Nc1cccc(O)c1,4.83% (inactive)
17,COc1ccc(NC(=O)c2cnc(C)cn2)c2ncccc12,1.63% (inactive)
18,COC(=O)CSc1[nH]c2ccc(F)cc2c1[N+](=O)[O-],13% (inactive)
19,CCOC(=O)C1=C(O)/C(=C/c2ccccn2)SC1=Nc1ccc(Cl)cc1,-2.13% (inactive)

row,Structure (SMILES),inhibition
1,CCCS(=O)(=O)N1CCCC(C(=O)NCc2ccc3c(c2)OCO3)C1 (stereo unspecified),4.51% (inactive)
2,Cc1c(NC(=O)CN2C(=O)NC3(CCCCC3)C2=O)c(=O)n(-c2ccccc2)n1C,-1.23% (inactive)
3,COc1ccc(CC(NC(C)=O)C(=O)NC2CCN(c3c(Cc4ccccc4)c(C)nc4ncnn34)CC2)c(OC)c1 (stereo unspecified),-2.17% (inactive)
4,Cc1ccc(CN2CCN(C(=O)C3CCC3)CC2)cc1,27.7% (active)
5,CCOC(=O)c1[nH]c2ccc(OC)cc2c1NC(=O)c1cccc(OC)c1,3.82% (inactive)
6,CCC/C(O)=C1\C(=O)CCCC1=NCCc1ccc(OCC)c(OCC)c1,5.18% (inactive)
7,N#C/C(=N\Nc1ccccc1)C(=N)N1CCCCC1,-1.69% (inactive)
8,COc1cc2c(cc1OC)CN(C(=O)CSc1n[nH]c(N)n1)CC2,0.58% (inactive)
9,CCN(Cc1ccccc1)C(=O)c1cc(COc2c(F)cccc2F)on1,5% (inactive)
10,COc1cccc(-c2nnc(SCC3CNC(=O)O3)n2-c2ccc(Cl)cc2)c1 (stereo unspecified),3.85% (inactive)
11,CC(C)N(CCc1ccncc1)C(=O)Nc1ccc(Cl)c(Cl)c1,-5.52% (inactive)
12,Cc1ccc(C)c(CS(=O)(=O)c2cn(CC(=O)N3CCC(C)CC3)c3ccccc23)c1,9.18% (inactive)
13,Cc1ccc(S(=O)(=O)c2c(C)nn(C(C)(C)C)c2OC(=O)c2ccco2)cc1,27.3% (active)
14,O=c1c(Cc2ccc(Cl)cc2)c(O)ccn1Cc1ccccc1,1.46% (inactive)
15,CCOC(=O)C1ON2CCCCC2C1(O)C(F)(F)F (stereo unspecified),4.11% (inactive)
16,CCCCn1c(NS(=O)(=O)c2ccccc2)c(S(=O)(=O)c2ccc(C)cc2)c2nc3ccccc3nc21,-1.2% (inactive)
17,CC(C)C(=O)NCCc1nc2ccccc2n1CCCOc1ccc(Cl)cc1,10.4% (inactive)
18,COC(=O)C(=C/C(C)=C/c1cccs1)C(=O)OC,13.8% (inactive)
19,Cn1ncc(Br)c1C(=O)Nc1ccc(Br)cn1,-3.07% (inactive)

row,Structure (SMILES),inhibition
1,COc1cccc(OC)c1C(=O)Nn1c(C2CCC2)nc2ccccc2c1=O,1.68% (inactive)
2,Cc1c2c(nc3c(C(=O)NC4CCCCC4C)cnn13)CCCC2 (stereo unspecified),3.74% (inactive)
3,COc1ccc(S(=O)(=O)N(C)C)cc1NCC(=O)Nc1ccc(Br)cc1F,7.15% (inactive)
4,COCCNC(=O)CN(C(=O)Cn1nnc2ccccc21)c1ccccc1,6.84% (inactive)
5,Cc1[nH]c2ccc(OC(=O)N3CCOCC3)cc2c1C(=O)OC(C)C,8.46% (inactive)
6,COc1ccc(C2C(C(=O)OCC(=O)N3CCCCC3)CCC(=O)N2c2ccc(OC)cc2)cc1 (stereo unspecified),0.13% (inactive)
7,CC(=O)Nc1ccc(S(=O)(=O)Oc2ccc(/C=N/N=C3/NC(=O)C(CC(=O)O)S3)cc2)cc1 (stereo unspecified),10.6% (inactive)
8,CN(C)CCCNC(=O)c1ccc(Cl)c(S(=O)(=O)N(C)c2ccccc2)c1,7.27% (inactive)
9,O=C(CN1C(=O)S/C(=C\c2ccccc2)C1=O)NNC(=O)c1ccccc1O,6.38% (inactive)
10,O=C(N/N=C/c1ccc(-c2cccc([N+](=O)[O-])c2)o1)c1ccc([N+](=O)[O-])cc1,2.39% (inactive)
11,Cc1ccc(C(=O)Nc2ccc3c(c2)CCC3)o1,6.8% (inactive)
12,Cc1ccc(S(=O)(=O)CCc2nnc(NC(=O)c3cccs3)s2)cc1,-1.23% (inactive)
13,N#C/C(=C\c1ccccc1OCc1ccc(C(=O)O)cc1)c1ccccc1,-6.55% (inactive)
14,CCc1cccc(CC)c1NC(=O)COn1nnc2ccc(C(F)(F)F)cc21,-1.32% (inactive)
15,O=C1OC(/C(=C\Nc2ccccc2)[N+](=O)[O-])c2ccccc21 (stereo unspecified),7.21% (inactive)
16,CCc1nnc(NC(=O)CN2CCN(C(=O)c3ccccc3)CC2)s1,5.2% (inactive)
17,CC(/C=N/NC(=O)CNc1n[nH]c(=O)[nH]c1=O)c1ccccc1 (stereo unspecified),3.79% (inactive)
18,O=C(Nc1ccc2c(c1)OCCO2)c1c(F)c(F)c(F)c(F)c1F,10.6% (inactive)

# Reference: PubChem BioAssay AID1445 (SRMLSC, 2008)
